Pf growth 48h: Primary qHTS for delayed death inhibitors of the malarial parasite plastid, 48 hour incubation; P. falciparum luciferase growth in erythrocytes, 48 h; Potency, µM (highest dose often 28.7 µM), actives largely listed as inhibitors; 310,000 tested, 5.9% active; AID 504832, 2011
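Luciferase-expressing parasites in RBCs, 2% Hct / 0.1% parasitemia final; RPMI 1640 + 0.5% Albumax; 37 C, 5% CO2, one generation; luminescence read-out, lower signal = inhibition.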
HCMV inh: qHTS Assay for inhibitors of the human cytomegalovirus (HCMV). 410,000 tested, 4.5% active. activity change, negative = inhibition, % at 57.5 µM. AID 1259415, 2018. HFF cells, HCMV-luciferase reporter, 72 h; hits give low values; in the data active means activity change below about -60%; inconclusive means no clear call, values can overlap the other calls; inactive means above about -39%
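Two compound doses tested in HFFs infected with HCMV-luciferase, MOI 1 PFU/cell, 72 h at 37C. Lysate luminescence read with OneGlo; data normalized against buffer-only and 10uM Salinomycin inhibitor controls.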
Giardia FBPA inh: qHTS Assay for Inhibitors of Fructose-1,6-bisphosphate Aldolase from Giardia Lamblia; 290,000 tested, 0.71% active; A8B2U2; purified Giardia FBPA; Potency, µM (highest dose often 59.6 µM), most hits filed as inhibitors; further: nearly all actives have a fitted effect of over 55% in size
Target sequence (A8B2U2 whole entry, looked up): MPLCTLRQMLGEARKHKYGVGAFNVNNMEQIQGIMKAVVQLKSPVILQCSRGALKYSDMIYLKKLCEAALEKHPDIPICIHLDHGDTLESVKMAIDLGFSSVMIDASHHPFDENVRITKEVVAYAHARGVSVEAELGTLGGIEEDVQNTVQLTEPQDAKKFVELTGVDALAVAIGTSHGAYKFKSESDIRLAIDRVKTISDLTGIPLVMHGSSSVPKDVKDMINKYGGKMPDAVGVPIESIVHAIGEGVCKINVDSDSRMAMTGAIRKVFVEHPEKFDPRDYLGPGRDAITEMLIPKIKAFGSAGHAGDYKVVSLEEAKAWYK
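40 nM FBPA preincubated 10 min at RT with compound (up to 57.5 uM final), then substrate plus GAPDH/TPI/NAD/arsenate coupling and diaphorase/resazurin added. Fluorescence read after 20 min at RT, 525/598 nm.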
Sm TGR block: qHTS Assay for the Inhibitors of Schistosoma Mansoni Peroxiredoxins. Schistosoma mansoni thioredoxin glutathione reductase (TGR), Q962Y6. 360,000 tested, 3% active. purified TGR, DTNB reduction, TNB absorbance 405 nm. Potency, µM (doses to about 114 µM), hits mostly inhibitors. AID 485364, 2010; further: nearly all actives have a fitted effect of over 60% in size
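Kinetic colorimetric format: TGR-catalysed, NADPH-driven DTNB reduction monitored via TNB absorbance. Enzyme dispensed at 20 nM; compound exposure 15 min at room temperature before reaction start.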
Pf growth 96h: Primary qHTS for delayed death inhibitors of the malarial parasite plastid, 96 hour incubation; Potency, µM (doses to about 28.7 µM), usual class: inhibitors; P. falciparum luciferase reporter growth, 96 h; 320,000 tested, 6.9% active
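Erythrocytes infected with luciferase-expressing P. falciparum were dispensed at 2% hematocrit and 0.05% parasitemia (final), then incubated with compounds 96 hours at 37 C in 5% CO2. Luminescence after detection reagent addition reported growth.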
A number is an active result; [ ] = another dose, or the depositor's remark. Shown are actives, neighbours in structure and some others; about 14% of the full set was active somewhere. Unless noted, the call rests on the fitted dose curve; in most records, active means well fitted curve in the direction sought with a large enough effect; inconclusive means small, poorly fitted or top-dose-only effect, or another doubt; inactive means no such curve, though single readings can be large; an effect the other way counts as inactive or inconclusive.

Screening CCC(c1nnnn1CCc1ccccc1)N(Cc1ccco1)Cc1cc2c(C)ccc(C)c2[nH]c1=O (stereo not given) returned Pf growth 48h inconclusive, HCMV inh inactive, Giardia FBPA inh inactive, Sm TGR block inconclusive and Pf growth 96h inactive.
`COc1cc(N2C(=O)C=CC2=O)c(OC)cc1Cl` gave Pf growth 48h inconclusive, HCMV inh -98, Giardia FBPA inh inconclusive, Sm TGR block 0.71µM and Pf growth 96h inconclusive.
`COc1nc(NCCC2=CCCCC2)nc(OC)n1` gave Pf growth 48h 10µM, HCMV inh inactive, Giardia FBPA inh inactive, Sm TGR block inactive and Pf growth 96h inconclusive.
CC(C)(C)c1nnc(NC(=O)c2ccc(Cl)nc2)s1 was read as Pf growth 48h inactive, HCMV inh inactive, Giardia FBPA inh 5µM, Sm TGR block inactive and Pf growth 96h inactive.
For Cc1ccc(CCC(=O)Nc2ccccc2C(=O)O)o1 the results were Pf growth 48h inactive, HCMV inh inconclusive, Sm TGR block inactive and Pf growth 96h inactive.
`O=C(CN1C(=O)c2ccc([N+](=O)[O-])cc2C1=O)Nc1cc(S(=O)(=O)N2CCOCC2)ccc1Cl` gave Pf growth 48h inactive, HCMV inh inactive, Sm TGR block inactive and Pf growth 96h inactive.
Screening O=[N+]([O-])c1cccc(/C=C/c2nc[nH]c2[N+](=O)[O-])c1 returned Pf growth 48h inconclusive, HCMV inh inactive, Giardia FBPA inh inactive, Sm TGR block inactive and Pf growth 96h 1.47µM.
CCc1ccc2[nH]c(=O)c(CN(CCN(CC)CC)C(=S)NCc3ccco3)cc2c1 was read as Pf growth 48h 9.28µM, HCMV inh inconclusive, Giardia FBPA inh inactive, Sm TGR block inactive and Pf growth 96h inactive.
N=c1c2c(n(Cc3ccc(Br)cc3)c3c1CCC3)CCCC2 was read as Pf growth 48h 0.093µM, HCMV inh -95, Giardia FBPA inh inactive, Sm TGR block inactive and Pf growth 96h 0.033µM.
COc1ccc(NC(=O)Cn2ncc(Cl)c(Cl)c2=O)cc1S(=O)(=O)N1CCOCC1 was read as Pf growth 48h inconclusive, HCMV inh -100, Giardia FBPA inh inactive, Sm TGR block 10µM and Pf growth 96h inconclusive.
`COC(=O)c1ccc(COc2ccccc2/C=C(\C#N)C(=O)Nc2c(C)cccc2C)cc1` gave Pf growth 48h inconclusive, HCMV inh inactive, Giardia FBPA inh inactive, Sm TGR block inactive and Pf growth 96h 13.1µM.
Screening N#Cc1c(-c2ccccc2)nc(SCC(=O)Nc2ccccc2)[nH]c1=O returned Pf growth 48h inactive, HCMV inh inactive, Giardia FBPA inh inactive, Sm TGR block inactive and Pf growth 96h inactive.
Nc1nnc(SCC(=O)Nc2cccc(S(N)(=O)=O)c2)s1 was read as Pf growth 48h inactive, HCMV inh inactive, Giardia FBPA inh inactive, Sm TGR block inactive and Pf growth 96h inactive.
Screening CCCCNC(=S)NNC(=O)c1ccc(Br)o1 returned Pf growth 48h inactive, HCMV inh inactive, Giardia FBPA inh inactive, Sm TGR block inactive and Pf growth 96h inactive.
For CN(C)c1ccc(CNC(=O)CCCn2ccc3cc(S(=O)(=O)N4CCCC4)ccc32)cc1 the results were HCMV inh inactive and Sm TGR block inactive.
For CCOc1ccc(NC(=O)c2ccc(F)c(S(=O)(=O)NCc3ccc4c(c3)OCO4)c2)cc1 the results were HCMV inh -81.2 and Sm TGR block inactive.
`CC1CCCC(NC(=O)COC(=O)c2n[nH]c3ccccc23)C1C` (stereo not given) gave HCMV inh inactive.
For Cc1cc(S(=O)(=O)Nc2ccc(C(=O)NCCN3CCOCC3)cc2)ccc1F the results were HCMV inh inactive.
For O=C(c1ccccc1Cl)n1nc(-c2ccco2)nc1NCc1cccs1 the results were HCMV inh inactive and Sm TGR block inactive.
COc1ccc(C(=O)N2CCC[C@@]3(CCN(Cc4ccccc4OC)C3)C2)cc1 was read as Giardia FBPA inh inactive.
O=C1CCC(C(=O)N2CCN(c3ccccc3)CC2)CN1Cc1ccc(Cl)cc1 (stereo not given) was read as HCMV inh inactive.
COc1cccc(CNCc2ccccc2OC)c1 was read as Pf growth 48h inactive, HCMV inh inactive, Giardia FBPA inh inactive, Sm TGR block inactive and Pf growth 96h inactive.
Screening O=C(O)CCc1c(C(=O)O)[nH]c2cc(Cl)cc(Cl)c12 returned Giardia FBPA inh inactive.
`O=C(COc1ccc2c(-c3ccccc3)cc(=O)oc2c1)Nc1ccc(CCO)cc1` gave Pf growth 48h inactive, HCMV inh -68, Giardia FBPA inh inactive, Sm TGR block inactive and Pf growth 96h inactive.
For Cc1oc2c(cc(NS(=O)(=O)c3ccc(C(C)C)cc3)c3ccccc32)c1C(=O)OCc1ccccc1 the results were HCMV inh inactive and Sm TGR block inactive.
`CN1CCN(CCCNC(=O)c2ccc(CS(=O)(=O)c3ccc(Br)cc3)o2)CC1` gave HCMV inh inactive, Giardia FBPA inh inactive, Sm TGR block inactive and Pf growth 96h 8.3µM.
CCCC(=O)Nc1ccc2nc(C)n(Cc3ccccc3Cl)c(=O)c2c1 was read as Pf growth 48h inconclusive, HCMV inh inactive, Giardia FBPA inh inactive, Sm TGR block inactive and Pf growth 96h inactive.
Cc1ccc(C(=O)C(NC(=O)c2ccco2)Nc2sc3c(c2C(N)=O)CCCC3)cc1 (stereo not given) was read as Pf growth 48h inconclusive, Giardia FBPA inh inactive, Sm TGR block 28.2µM and Pf growth 96h inactive.
Screening COc1cccc(CN(C)C(=O)c2cccc(S(=O)(=O)N3CCN(Cc4ccccc4)CC3)c2)c1OC returned Pf growth 48h inconclusive, HCMV inh -74, Sm TGR block inactive and Pf growth 96h inconclusive.
For COc1ccc(S(=O)(=O)N2CCC[C@H]2C(=O)N2CCC[C@H]2C(=O)N[C@@H](C)c2ccccc2)cc1C the results were HCMV inh -101.
Cc1cc(C)n(-c2ccc(Cl)c(C(=O)Nc3ccc(-c4nnc5n4CCCCC5)cc3)n2)n1 was read as Pf growth 48h inconclusive, HCMV inh inactive, Giardia FBPA inh inactive, Sm TGR block inactive and Pf growth 96h 8.28µM.
`S=C(NCCc1cccc(Cl)c1)NC1CCCCC1` gave Pf growth 48h inactive, HCMV inh inactive, Giardia FBPA inh inactive, Sm TGR block inactive and Pf growth 96h inactive.
CCOc1cc(CNc2ccccc2SC)ccc1O was read as Pf growth 48h inactive, Giardia FBPA inh inconclusive and Sm TGR block 8.9µM.
For Clc1ccc(C2CC(c3ccco3)n3ncnc3N2)cc1Cl (stereo not given) the results were Pf growth 48h inactive, HCMV inh inactive, Giardia FBPA inh inactive, Sm TGR block 11µM and Pf growth 96h inactive.
For O=C(Nc1ccc(NC(=O)c2cccs2)cc1)c1cccs1 the results were Pf growth 48h inactive, HCMV inh inactive, Giardia FBPA inh inactive, Sm TGR block inactive and Pf growth 96h inactive.
